High-throughput results as filed in PubChem.
IL1B secr inh: blocks inflammasome-driven IL-1 beta release; THP-1 LPS/ATP IL-1B secretion, AlphaLISA, 16 h; active compounds read low; activity change, % at 57.5 µM; 360,000 compounds, 4.7% hits; in the data active means activity change below about -50%; inconclusive means mostly about -30% to -49%; further: on the % scale 0 is the no-effect control and ±100 the full control effect
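Secreted IL-1B measured by AlphaLISA bead assay after 16 h compound exposure of THP-1 cells; compounds (final up to 57.5 uM) added 1 h before LPS (250 ng/mL) and ATP (1.25 mM) stimulation; lower signal means less secretion.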
ClpP mod: qHTS Assay for Activators of ClpP. ATP-dependent Clp protease proteolytic subunit (Bacillus subtilis (strain 168)), P80244. purified B. subtilis ClpP, FRET peptide cleavage, 20 min. Potency, µM (highest dose often 57.5 µM), inactives show at the top dose activity change, negative = active. 340,000 compounds, 1.9% hits; active means well fitted falling curve with a large enough effect; inconclusive means small, poorly fitted or top-dose-only effect; inactive means no such curve, though single readings can be large or run the other way; further: potency means the concentration at half of the fitted maximal effect; the source files actives as falling curves though it sought activators and does not explain the sign; nearly all actives have a fitted effect of over 65% in size
Target sequence (P80244 whole entry, looked up): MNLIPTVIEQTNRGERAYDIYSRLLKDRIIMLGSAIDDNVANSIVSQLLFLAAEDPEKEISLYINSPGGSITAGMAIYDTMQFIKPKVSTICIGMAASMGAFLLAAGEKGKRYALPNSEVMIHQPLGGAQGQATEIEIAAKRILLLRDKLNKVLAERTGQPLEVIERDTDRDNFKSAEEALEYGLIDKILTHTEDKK
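ClpP 10 microg/mL final, pH 8 Tris/KCl buffer with BSA, glycerol, Tween-20; compound pinned in; FRET-FV substrate; RT 20 min; Ex320/Em430; ΔFRET vs ADEP 5.8 microM, DMSO, no enzyme.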
DT40 TDP1 no CPT: qHTS for Inhibitors of human tyrosyl-DNA phosphodiesterase 1 (TDP1): qHTS in cells in absence of CPT; DT40 Tdp1-/- hTDP1 cells, no CPT, ATP luminescence, 48 h; 420,000 compounds, 15% hits; Potency, µM (titrated, usually from 46.2 µM), for the others: top-dose activity change, negative = growth inhibition, usual class: inhibitors; further: potency means the concentration at half of the fitted maximal effect; on the % scale 0 is the no-effect control and ±100 the full control effect; nearly all actives have a fitted effect of over 55% in size
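A cellular qHTS used chicken DT40 cells lacking endogenous Tdp1 but carrying stably transfected human TDP1. Compounds were applied without camptothecin, and cell growth kinetics were judged by ATP-dependent luminescence after ≥48 hr.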
DT40 TDP1 CPT: growth inhibition of DT40 Tdp1-/-;hTDP1 cells with camptothecin (screen for TDP1 inhibitors). 420,000 compounds, 12% hits. Potency, µM (highest dose often 46.2 µM), without a hit: at the highest dose activity change, negative = growth inhibition, hits mostly inhibitors. chicken DT40 Tdp1-/-;hTDP1 cells + 20 nM CPT, ATP luminescence, 48 h; further: potency means the concentration at half of the fitted maximal effect; on the % scale 0 is the no-effect control and ±100 the full control effect; nearly all actives have a fitted effect of over 55% in size
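Chicken DT40 Tdp1-/- cells complemented with human TDP1, 400 cells/well, exposed to compounds plus 20 nM camptothecin for at least 48 h at 37 C; viability read as ATP content by CellTiter-Glo luminescence.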
DRD3 antagonist: D3 dopamine receptor (human) antagonism | 360,000 compounds, 2.5% hits | D3R cells, DiscoveRx beta-arrestin luminescence, antagonist mode; active compounds read low | P35462 | AID 652054 | max response, negative = inhibition, %; in the data active means max response below about -50%; inconclusive means no clear call, values can overlap the other calls; further: on the % scale 0 is the no-effect control and ±100 the full control effect
Target sequence (P35462 whole entry, looked up): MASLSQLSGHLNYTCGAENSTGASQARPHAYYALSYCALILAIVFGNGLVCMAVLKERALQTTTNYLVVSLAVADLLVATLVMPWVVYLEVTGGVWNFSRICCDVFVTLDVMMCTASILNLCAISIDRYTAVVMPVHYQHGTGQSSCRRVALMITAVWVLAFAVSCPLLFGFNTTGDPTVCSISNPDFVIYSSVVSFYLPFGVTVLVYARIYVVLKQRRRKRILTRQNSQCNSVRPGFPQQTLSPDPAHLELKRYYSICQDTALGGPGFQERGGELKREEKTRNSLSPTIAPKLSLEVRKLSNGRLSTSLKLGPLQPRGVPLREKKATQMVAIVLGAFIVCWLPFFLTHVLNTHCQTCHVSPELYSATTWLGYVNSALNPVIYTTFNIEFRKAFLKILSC
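Cells plated overnight at 1500 cells/well, then exposed to library compounds with dopamine controls for 90 minutes at 37 degrees C. DiscoveRx reagent added for 30–60 minutes at room temperature; luminescence read, quantitative HTS format.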
D3 ag: agonists of human D3 dopamine receptor; max activation, %; P35462; 410,000 compounds, 0.58% hits; D3R DiscoveRx beta-arrestin cells, luminescence, 90 min; AID 652048; in the data active means max activation above about 30%; further: 0% is about no effect
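Agonist-mode cell screen: cells plated at 1500/well and incubated overnight at 37 °C, then exposed to library compounds for 90 min at 37 °C. Detection reagent was added for 30–60 min at room temperature, and luminescence was read.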
Numbers without * were called inactive; ? = inconclusive; nt = not tested or not shown; ! = repeats disagree. A selection: hits, their analogues and other compounds. The true share with any hit is near 21%. Unless noted, the call rests on the fitted dose curve; in most records, active means well fitted inhibition curve with a large enough effect; inconclusive means small, poorly fitted or top-dose-only effect; inactive means flat fitted curve, though single readings scatter.

SMILES	IL1B secr inh	ClpP mod	DT40 TDP1 no CPT	DT40 TDP1 CPT	DRD3 antagonist	D3 ag
Cc1cccn2c(=O)c(C=O)c(Nc3ccccc3)nc12	24.7	nt	?	-27.0%	7.2	20.9
O=C(c1ccccc1)c1nn(-c2cccc(Cl)c2)c2nc(-c3ccccc3)cc(=O)n12	-13.2	-5.7%	?	-30.0%	5.2	-7.3
Nc1nc2cc(S(=O)(=O)N3CCOCC3)ccc2o1	-3.1	nt	?	23.1µM*	3.7	-7.2
Oc1cccc(Nc2nc(NCC3CCCO3)c3ccccc3n2)c1 (centres undefined)	nt	-6.4%	14.6µM*	16.4µM*	0.5	-3.0
Cc1cc(NS(=O)(=O)c2ccc(NC(=O)COc3ccccc3[N+](=O)[O-])cc2)no1	10.7	-1.0%	10.1%	0.5%	9.8	6.6
Cc1cccc(NS(=O)(=O)c2ccc(C(=O)NCC(c3ccco3)N3CCCCC3)cc2)c1C (centres undefined)	?	-1.4%	23.1µM*	?	-0.3	-2.5
COCCCNC(=S)N1CCC(NC(=O)Nc2ccc(C)cc2)CC1	-15.2	nt	6.9%	1.8%	-0.7	-0.7
Cc1c(C(=O)NCc2ccccc2)oc2ccc(S(=O)(=O)N3CCC4(CC3)OCCO4)cc12	-11.0	-2.0%	20.6µM*	?	21.3	0.0
COc1ccc(C2Oc3cc(OC)cc(OC)c3CC2O)cc1 (centres undefined)	nt	nt	16.4µM*	?	nt	nt
CC(=O)Nc1ccc(S(=O)(=O)Nc2cc(C)on2)cc1	nt	nt	-14.7%	8.4%	nt	2.7
COc1ccc(C(=O)N2CCCCC2c2cc(C(=O)NCc3ccc(F)cc3)no2)cc1 (centres undefined)	-10.5	-3.2%	?	16.4µM*	0.0	-3.7
NCCc1nnc(SCc2c(F)cccc2Cl)o1	-15.6	-0.9%	?	-22.9%	-22.6	-4.6
CCOC(=O)c1ccccc1NC(=O)c1c(-c2ccccc2)noc1C	nt	-17.2%	4.61µM*	9.2µM*	nt	9.6
O=C(CC[C@H]1O[C@@H](n2ccc(=O)[nH]c2=O)[C@H](O)[C@@H]1O)NCc1ccccc1	0.7	-0.8%	-4.3%	2.6%	?	-12.0
CC(/C=N/NC(=O)c1cc(-c2ccccc2)nc2ccccc12)=C\c1ccco1	-12.1	-3.6%	0.731µM*	2.31µM*	-3.8	1.2
COC(=O)C1=C[C@@H](C(=O)OC)[C@@H]2C3=C(C(=O)[C@@]2(C)NC(=O)c2ccccc2)[C@H](c2ccccc2)[C@@H]2C(=O)NC(=O)[C@@H]2[C@@H]3C1	-4.7	1.3%	-8.3%	-3.5%	-6.3	-1.5
COCCCNC(=O)CCc1c(C)nc2cc(-c3ccc(Cl)cc3)nn2c1C	nt	-10.9%	?	18.4µM*	nt	-8.7
CCCCN1CC(COCc2ccccc2)Oc2cccc(Oc3cc(C)c(C)c(C)c3)c2S1(=O)=O (centres undefined)	21.4	-0.7%	5.17µM*	7.31µM*	-5.3	-7.9
COc1ccc(/C(C)=N/N=C(N)N)c(OC)c1	5.7	-0.7%	-25.6%	18.4µM*	0.0	-3.9
COc1cccc(C(=O)NNS(=O)(=O)c2ccccc2)c1	12.2	0.3%	-18.4%	0.2%	-11.3	3.7
CCN(CC)CCCN(Cc1cc2cc(OC)ccc2[nH]c1=O)C(=O)Nc1ccccc1	-3.9	nt	?	?	-2.2	-4.6
Cn1cnc([N+](=O)[O-])c1Sc1nc(N)nc2c1ncn2C1CC(O)C(CO)O1 (centres undefined)	-14.8	-21.1%	13µM*	?	-11.6	3.9
O=C(N/N=C/C1=C(N2CCOCC2)C(=C\c2ccccc2)/CC1)Nc1ccccc1	5.1	1.7%	8.2µM*	11.6µM*	11.0	-4.9
CCN1CC(C)(C)N(C(=O)c2ccccc2)CC1(C)C	-4.7	-0.3%	-21.6%	-12.4%	14.1	5.1
COc1cc(CCN(C(=O)c2cc3ccccc3[nH]2)C(C)c2nc3ccccc3[nH]2)cc(OC)c1 (centres undefined)	-25.8	-6.0%	?	?	4.3	9.5
SMILES	IL1B secr inh	ClpP mod	DT40 TDP1 no CPT	DT40 TDP1 CPT	DRD3 antagonist	D3 ag
O=C(N/C(=C\c1ccc(Br)cc1)C(=O)N1CCOCC1)c1ccco1	23.7	-2.1%	-21.2%	2.6%	1.2	15.3
O=C(NNC(=S)NC(=O)c1ccco1)c1ccc(F)cc1	79.4	-0.7%	?	?	3.1	2.1
CCOC(=O)c1ccccc1NC(=O)c1c2c(nc3ccccc13)C(=O)N(C1CCCCC1)C2	nt	-1.3%	-16.9%	-14.9%	nt	4.2
CC(=O)OCC(=O)[C@@]12OC(C)(C)OC1CC1C3CC(F)C4=CC(=O)C=C[C@@]4(C)[C@@]3(F)C(O)C[C@]12C (some centres undefined)	nt	nt	-1.1%	8.2%	nt	nt
COc1ccc(C2=Nc3ccccc3NC(=O)C2N(CCc2cc(OC)cc(OC)c2)C(C)=O)cc1 (centres undefined)	?	-2.3%	?	23.1µM*	9.9	0.0
CCSC1=N/C(=C\c2ccccc2)C(=O)N1c1ccc(OC)cc1	-5.2	nt	20.6µM*	?	-24.6	4.8
COc1ccccc1CNc1nc(NCC2CC2)nc2ccsc12	-82.5*	-8.2%	20.6µM*	10.3µM*	-6.2	-7.7
Cc1ccc(OCCOc2ccc(Br)cc2)c([N+](=O)[O-])n1	-58.1*	?	-13.6%	-15.3%	-23.4	-5.8
Brc1ccc(OCc2ccccc2)c(CNCC2CCCO2)c1 (centres undefined)	-17.7	-0.1%	18.4µM*	?	-13.7	-7.9
CCCCOc1ccc(C2=NC(c3cccs3)=Nc3ccc(CC)cc3N2)cc1	nt	-1.8%	?	20.6µM*	nt	-3.8
CCC1=NN(C(=O)COc2ccccc2)C(O)(c2ccncc2)C1 (centres undefined)	-17.2	nt	16.4µM*	?	-14.8	-2.2
CN(c1ccc(C(=O)Nc2ccccc2Sc2ccccc2)cc1)S(C)(=O)=O	-9.4	-2.1%	20.6µM*	?	-5.8	4.1
CC(=O)Nc1cccc(NC(=O)c2ccccc2Cl)c1	23.6	1.6%	0.5%	-6.5%	-54.6*	-9.1
CCOc1ccc(CCNC(=O)c2[nH]c(C)c(C(C)=O)c2CC)cc1OCC	29.9	nt	23.1µM*	18.4µM*	16.6	9.3
Cc1nn(Cc2ccc([N+](=O)[O-])cc2)c(=O)n1-c1ccc(Cl)cc1	25.7	nt	-3.6%	-0.3%	1.6	3.2
COC(=O)c1cc(NS(=O)(=O)c2ccc(N3CCC(C)CC3)c([N+](=O)[O-])c2)cc(C(=O)OC)c1	26.4	0.8%	-26.0%	4.5%	4.3	-6.3
